From the supplement of paper PMC8540655
A number with no mark means an inactive call.

Tested on: Aedes aegypti larvae
Assay: larval motility relative to same well at 0 h (fraction); higher = more motile (less active compound), active = 0.4 or less
Conditions: 10 µM
In short: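 Aedes aegypti larvae were hatched at 25 °C in pond salt solution with yeast, collected after 18–24 h, and dispensed at about 10 per well (100 µL) in 96-well plates. Compounds were tested at 10 µM in 1% v/v DMSO, and each plate carried solvent and larvicide control wells. INVAPP movies of 200 frames at 100 ms intervals were recorded at 0, 2 and 24 h, and each value is the median of three independent larval batches. Relative motility is each well's score divided by that same well's starting score.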

| Compound | larval motility (2 h) | larval motility (24 h) |
| --- | --- | --- |
| CCc1oc2ccccc2c1C(=O)c1ccc(O)cc1 | 1.07 | 1.17 |
| CC(=O)NC[C@H]1CN(c2ccc(N3CCSCC3)c(F)c2)C(=O)O1 | 0.531 | 1.07 |
| OC1O[C@H](CSc2ccc(F)cc2)[C@@H](O)[C@H]1O (stereo partly drawn) | 1.09 | 1.32 |
| Nc1nc(-c2ccccc2)nc2[nH]nc(Nc3ccc(C(F)(F)F)cc3)c12 | 0.791 | 0.591 |
| O=C(Cn1cnc2ccccc2c1=O)Nc1ccccc1 | 0.554 | 0.782 |
| c1ccc(Cn2c(-c3ccccn3)nc3ccccc32)cc1 | 1.19 | 1.02 |
| CC(=O)Oc1ccccc1C(=O)Nc1ncc([N+](=O)[O-])s1 | 1.58 | 0.824 |
| NC(=O)c1cnccn1 | 0.745 | 1 |
| O=C(NNC(=S)Nc1ccc(Cl)cc1)c1ccncc1 | 0.695 | 0.45 |
| CCCc1ccc(-c2cc3cn([C@H]4C[C@H](O)[C@@H](CO)O4)c(=O)nc3o2)cc1 | 0.729 | 0.902 |
| COc1cc(Cc2cc(N)nc(N)n2)cc(OC)c1OC | 0.774 | 1.44 |
| Cc1cc(Nc2ccc(F)cc2)nc(SCc2nc3ccccc3[nH]2)n1 | 0.661 | 0.622 |
| Cc1c(OCC(F)(F)F)ccnc1CS(=O)c1nc2ccccc2[nH]1 (stereo not drawn) | 1.17 | 1.38 |
| COc1ccc(NS(=O)(=O)c2ccc(Cl)s2)cn1 | 0.931 | 1.43 |
| Cc1nc(N(C)C(=O)Cc2ccc(-c3ccccn3)cc2)sc1S(N)(=O)=O | 1.62 | 1.81 |
| Cc1cccc(CC(=O)N[C@H]2CCOC2=O)c1 | 1.05 | 1.31 |
| CC(C)C(=O)N[C@H]1[C@H]([C@H](O)[C@H](O)CO)OC(C(=O)O)=C[C@@H]1N=[N+]=[N-] | 1.64 | 1.56 |
| COc1ccc(NC(=O)CC2Sc3ncnn3C2=O)cc1 (stereo not drawn) | 0.728 | 0.333 (active) |
| Cc1cc(-c2ccccc2)c(C(=O)C(=O)Nc2ccc(N3CCN(c4ncc(F)cn4)CC3)cc2)n1C | 0.636 | 0.529 |
| COc1c(NC(=O)[C@H]2CC[C@@H](COc3ccc([N+](=O)[O-])cc3)CC2)c(F)cc2c(=O)c(C(=O)O)cn(C3CC3)c12 | 1.02 | 0.873 |
| CONC(=N)c1ccc(-c2ccc(-c3ccc(C(=N)NOC)cc3)o2)cc1 | 0.699 | 2.2 |
| OC(Cn1cncn1)(Cn1cncn1)c1ccc(F)cc1F | 1.05 | 0.875 |
| C(=C\c1nc2ccccc2[nH]1)/c1ccc2c(c1)OCO2 | 0.765 | 1.01 |
| CC1CCc2c(N3CCC(O)CC3)c(F)cc3c(=O)c(C(=O)O)cn1c23 (stereo not drawn) | 1.3 | 0.744 |
